From the supplement of paper PMC9135407
Where a name gives a salt, the structure may show the parent alone.

Test system: primary human hepatic stellate cells (donor 1)
Test: ACTA2 mRNA fold change vs DMSO (normalised to PSMB2); higher = more ACTA2 expression
Settings: 48 h
Description: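 Secondary qRT-PCR screen in primary human HSCs (donor 1), 384-well plates, with compounds dispensed in quadruplicate and incubated for 48 h. Cells-to-CT lysates were used for multiplexed TaqMan qPCR of ACTA2 or COL1A1 with PSMB2 as reference. Fold changes versus DMSO come from a linear model (Ct_gene ~ Ct_PSMB2 + plate + chemical). A hit is defined as COL1A1 and ACTA2 FC <0.5 (FDR <0.05) with PSMB2 between 0.2 and 2.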

SMILES | ACTA2 mRNA fold change
CNc1nccc(-c2cccnc2Oc2cc(C(=O)Nc3cccc(C(F)(F)F)c3)ccc2C)n1 (33.3333 µM) | 0.569
Clc1ccc(C2(c3ccc(-c4cn[nH]c4)cc3)CCNCC2)cc1 (33.3333 µM) | 0.0459
CCN(CC)CCOc1ccc(Cc2ccccc2)cc1 [DPPE fumarate] (33.3333 µM) | 0.397
O=C(O[C@H]1CN2CCC1CC2)N1CCc2ccccc2[C@@H]1c1ccccc1 [Solifenacin succinate] (33.3333 µM) | 0.257
CN1CCN(C2=Cc3ccccc3Oc3ccc(Cl)cc32)CC1 (33.3333 µM) | 0.196
CCC/C=C\C=C/C(=O)N[C@@H](CC(N)=O)C(=O)NC(CC(N)=O)C(=O)N[C@@H](C(=O)N[C@H](CCCN)C(=O)N[C@@H](C(=O)N[C@@H](C(=O)N[C@@H](C(=O)N[C@H](C(=O)N[C@@H](Cc1ccccc1)C(=O)N[C@H](CCCN)C(=O)NC(C(=O)N[C@H](C(=O)NC(C(=O)NCC(=O)N[C@@H](CC(C)C)C(=O)N[C@H](C)C(=O)NC(C(=O)O)C1CCC(O)C(Cl)C1)C1CCC(O)CC1)[C@H](C)O)C1CCC(O)CC1)[C@H](C)O)C1CCC(O)CC1)C1CCC(O)CC1)[C@H](C)O)C1CCC(O)CC1 (stereo not given in full) (33.3333 µM) | 0.502
O=C(Nc1ncc(SCCN2CCCC2)s1)[C@]1(c2ccc(S(=O)(=O)C3CC3)cc2)C[C@H]1C1CCCCC1 (11.1 µM) | 0.00928
O=C1NCN(c2ccccc2)C12CCN(CCCC(c1ccc(F)cc1)c1ccc(F)cc1)CC2 [Fluspirilene] (14.0333 µM) | 1.03
CCCSc1ccc2[nH]c(NC(=O)OC)nc2c1 [Albendazole] (33.3333 µM) | 0.173
CN(C)Cc1c(C(=O)NCCOc2ccc(C(=O)NO)cc2)oc2ccccc12 (33.3333 µM) | 0.00935
CC1(C)CC(=O)c2c(C(F)(F)F)nn(-c3ccc(C(N)=O)c(N[C@H]4CC[C@H](OC(=O)CN)CC4)c3)c2C1 (33.3333 µM) | 0.967
Nc1ccc(C(=O)Nc2cccc(-c3nc(N4CCOCC4)c4oc5ncccc5c4n3)c2)cn1 (6.66667 µM) | 1.8
C[C@]12CC[C@H](O)CC1=CC[C@@H]1[C@@H]2CC[C@]2(C)C(n3cnc4ccccc43)=CC[C@@H]12 [Galeterone] (33.3333 µM) | 0.0205
CN1CCN2c3ccccc3Cc3ccccc3C2C1 (stereo not given) [Mianserin hcl] (25.2333 µM) | 0.899
CNCCCC12CCC(c3ccccc31)c1ccccc12 [Maprotiline hydrochloride] (33.3333 µM) | 0.0243
CCN(CC)CC#CCOC(=O)C(O)(c1ccccc1)C1CCCCC1 (stereo not given) [Oxybutynin chloride] (16.9333 µM) | 1.09
C[C@@H](CN1CCC(n2c(=O)[nH]c3cc(Cl)ccc32)CC1)NC(=O)c1ccc2ccccc2c1 (33.3333 µM) | 0.045
Cn1cc(CNCC2CCN(c3ncc(C(=O)NO)cn3)CC2)c2ccccc21 [Quisinostat] (33.3333 µM) | 0.00604
c1cc(OCCN2CCCCC2)cc(-c2n[nH]c3ccc(-c4nnc[nH]4)cc23)c1 (33.3333 µM) | 0.0437
CC(C)c1cc(-c2n[nH]c(=O)n2-c2ccc3c(ccn3C)c2)c(O)cc1O [Ganetespib (STA-9090)] (33.3333 µM) | 0.605

SMILES | ACTA2 mRNA fold change
CN1CCN(Cc2ccc(-c3cnc4[nH]cc(-c5ccc6[nH]ccc6c5)c4c3)cc2)CC1 (6.66667 µM) | 0.042
Cc1cc(Nc2cc(N3CCN(C)CC3)nc(/C=C/c3ccccc3)n2)n[nH]1 (11.1 µM) | 0.703
CN(C)C/C=C(/c1ccc(Br)cc1)c1cccnc1 [Zimelidine dihydrochloride] (11.1 µM) | 0.452
Cc1[nH]c(/C=C2\C(=O)Nc3ccc(S(=O)(=O)N(C)c4cccc(Cl)c4)cc32)c(C)c1C(=O)N1CCN(C)CC1 (33.3333 µM) | 0.425
C#C[C@]1(O)CC[C@H]2[C@@H]3CCC4=Cc5oncc5C[C@]4(C)[C@H]3CC[C@@]21C [Danazol] (33.3333 µM) | 0.0332
CN1CCC(Nc2ncc3ncnc(Nc4ccc(F)c(Cl)c4)c3n2)CC1 [BIBX 1382 dihydrochloride] (33.3333 µM) | 0.00877
Cc1nc2ccc(-n3ncc(C(=O)c4cc5ccccc5[nH]4)c3N)cc2[nH]1 (33.3333 µM) | 0.785
NC1(c2ccc(-c3nc4ccn5c(=O)[nH]nc5c4cc3-c3ccccc3)cc2)CCC1 (11.1 µM) | 0.33
CC(C)NCCCn1c(Sc2cc3c(cc2I)OCO3)nc2c(N)ncnc21 (33.3333 µM) | 1.26
Cc1ccc(NC(=O)c2ccc(CN3CCN(C)CC3)cc2)cc1Nc1nc(-c2cccnc2)cs1 [Masitinib (AB1010, Masivet)] (6.66667 µM) | 0.706
CCN(CC)CCCCNc1ncc2cc(-c3c(Cl)cccc3Cl)c(NC(=O)NC(C)(C)C)nc2n1 (33.3333 µM) | 0.196
C[C@H]1O[C@@H](O[C@H]2[C@@H](O)C[C@H](O[C@H]3[C@@H](O)C[C@H](O[C@H]4CC[C@@]5(C)[C@H](CC[C@@H]6[C@@H]5C[C@@H](O)[C@]5(C)[C@@H](C7=CC(=O)OC7)CC[C@]65O)C4)O[C@@H]3C)O[C@@H]2C)C[C@H](O)[C@@H]1O [Digoxin] (33.3333 µM) | 0.0126
CNCc1ccc(-c2[nH]c3cc(F)cc4c3c2CCNC4=O)cc1 (33.3333 µM) | 0.864
O=S(=O)(NCCNC/C=C/c1ccc(Br)cc1)c1cccc2cnccc12 [H-89, Dihydrochloride] (11.1 µM) | 1.09
OCCN1CCN(CCCN2c3ccccc3Sc3ccc(C(F)(F)F)cc32)CC1 (33.3333 µM) | 0.0188
CC(C)(C)c1cc(NC(=O)Nc2ccc(-c3cn4c(n3)sc3cc(OCCN5CCOCC5)ccc34)cc2)no1 [Quizartinib  (AC220)] (11.1 µM) | 0.258
CNCc1ccc(-c2cc(-c3nc(-c4ccc(S(=O)(=O)C(C)C)cc4)cnc3N)on2)cc1 (11.1 µM) | 0.0206
COc1cc2nc(N3CCCN(C)CC3)nc(NC3CCN(Cc4ccccc4)CC3)c2cc1OC (3.33333 µM) | 0.0176
CN1CCCN(C(c2ccccc2)c2ccc(Cl)cc2)CC1 (stereo not given) [Homochlorcyclizine dihydrochloride] (33.3333 µM) | 0.0102
CC[C@]1(O)C[C@@H]2CN(CCc3c([nH]c4ccccc34)[C@@](C(=O)OC)(c3cc4c(cc3OC)N(C)[C@H]3[C@@](O)(C(=O)OC)[C@H](OC(C)=O)[C@]5(CC)C=CCN6CC[C@]43[C@@H]65)C2)C1 [Vinblastine sulfate] (33.3333 µM) | 0.02
